# Source: publication PMC7862700, “An all-to-all approach to the identification of sequence-specific readers for epigenetic DNA modifications on cytosine”
# How the values were obtained:
# Assay in all cases: DAPPL (digital affinity profiling via proximity ligation, sequencing); 10 mM Tris-HCl pH 7.5, 50 mM NaCl, 1 mM DTT, 4% glycerol, room temperature, 30 min; GST-TFs on glutathione beads, 16-mer random dsDNA library, 0.1% formaldehyde crosslink after washing; high values mean tight binding
# FLI1 = biological target: T1, FLI1 (Homo sapiens, UniProt Q01543 1-452); conditions: protein: recombinant; tags: N-terminal GST; dsDNA, one strand shown
# T1 sequence: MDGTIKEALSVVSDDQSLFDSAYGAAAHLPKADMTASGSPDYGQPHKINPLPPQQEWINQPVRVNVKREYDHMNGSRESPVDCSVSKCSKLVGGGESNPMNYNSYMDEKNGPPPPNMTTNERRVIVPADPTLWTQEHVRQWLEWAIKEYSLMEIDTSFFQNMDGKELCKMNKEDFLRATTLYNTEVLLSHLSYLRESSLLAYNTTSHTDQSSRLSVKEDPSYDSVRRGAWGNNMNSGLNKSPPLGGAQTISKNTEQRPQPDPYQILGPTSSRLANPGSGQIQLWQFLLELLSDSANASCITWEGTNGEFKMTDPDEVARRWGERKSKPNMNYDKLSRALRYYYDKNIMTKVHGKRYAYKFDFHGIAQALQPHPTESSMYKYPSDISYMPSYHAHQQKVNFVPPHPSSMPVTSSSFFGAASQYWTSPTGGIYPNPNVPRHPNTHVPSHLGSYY
# Method in brief: (§1)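 Binding signal is defined as a hexamer's read frequency for one factor over its frequency for the tag-only sample. To obtain reads, GST-fused human transcription factors were expressed in yeast, captured on glutathione beads, barcoded with DNA and pooled with that sample. Pools met 200 nmole of a 16-mer random double-stranded DNA library in Tris/NaCl/DTT/glycerol buffer for 30 min at room temperature before washing, 0.1% formaldehyde crosslinking, proximity ligation (BsaI/T4 ligase, 1 h, 37 °C), PCR and Illumina NextSeq500 sequencing.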
# ELK1 = biological target: T2, ELK1 (Homo sapiens, UniProt P19419 1-428); conditions: protein: recombinant; tags: N-terminal GST; dsDNA, one strand shown
# T2 sequence: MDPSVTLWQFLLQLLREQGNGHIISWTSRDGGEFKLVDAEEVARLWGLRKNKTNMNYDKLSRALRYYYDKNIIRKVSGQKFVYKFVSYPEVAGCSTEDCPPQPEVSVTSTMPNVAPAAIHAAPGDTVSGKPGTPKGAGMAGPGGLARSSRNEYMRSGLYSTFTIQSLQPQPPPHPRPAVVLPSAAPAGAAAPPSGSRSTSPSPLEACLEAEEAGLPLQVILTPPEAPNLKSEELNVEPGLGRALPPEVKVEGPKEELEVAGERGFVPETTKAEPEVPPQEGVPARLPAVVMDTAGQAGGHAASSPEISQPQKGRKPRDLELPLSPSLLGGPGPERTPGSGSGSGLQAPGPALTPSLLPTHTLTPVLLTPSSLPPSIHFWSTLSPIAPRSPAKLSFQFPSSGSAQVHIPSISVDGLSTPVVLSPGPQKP
# Method in brief: as §1
# GABPA = biological target: T3, GABPA (Homo sapiens, UniProt Q06546 1-454); conditions: protein: recombinant; tags: N-terminal GST; dsDNA, one strand shown
# T3 sequence: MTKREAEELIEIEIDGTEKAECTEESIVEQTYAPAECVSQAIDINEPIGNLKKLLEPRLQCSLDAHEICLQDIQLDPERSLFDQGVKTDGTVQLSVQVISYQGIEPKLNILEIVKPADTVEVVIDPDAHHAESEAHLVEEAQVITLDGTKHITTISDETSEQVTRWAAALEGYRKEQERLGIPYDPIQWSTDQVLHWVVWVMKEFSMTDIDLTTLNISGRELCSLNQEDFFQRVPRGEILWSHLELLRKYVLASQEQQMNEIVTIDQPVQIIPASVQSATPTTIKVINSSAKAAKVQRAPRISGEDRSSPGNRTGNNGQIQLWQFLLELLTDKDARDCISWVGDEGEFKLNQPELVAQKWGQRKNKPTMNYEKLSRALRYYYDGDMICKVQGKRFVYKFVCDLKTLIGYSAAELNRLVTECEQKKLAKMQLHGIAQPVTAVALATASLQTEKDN
# Method in brief: as §1
# ERG = biological target: T4, ERG (Homo sapiens, UniProt P11308 1-479); conditions: protein: recombinant; tags: N-terminal GST; dsDNA, one strand shown
# T4 sequence: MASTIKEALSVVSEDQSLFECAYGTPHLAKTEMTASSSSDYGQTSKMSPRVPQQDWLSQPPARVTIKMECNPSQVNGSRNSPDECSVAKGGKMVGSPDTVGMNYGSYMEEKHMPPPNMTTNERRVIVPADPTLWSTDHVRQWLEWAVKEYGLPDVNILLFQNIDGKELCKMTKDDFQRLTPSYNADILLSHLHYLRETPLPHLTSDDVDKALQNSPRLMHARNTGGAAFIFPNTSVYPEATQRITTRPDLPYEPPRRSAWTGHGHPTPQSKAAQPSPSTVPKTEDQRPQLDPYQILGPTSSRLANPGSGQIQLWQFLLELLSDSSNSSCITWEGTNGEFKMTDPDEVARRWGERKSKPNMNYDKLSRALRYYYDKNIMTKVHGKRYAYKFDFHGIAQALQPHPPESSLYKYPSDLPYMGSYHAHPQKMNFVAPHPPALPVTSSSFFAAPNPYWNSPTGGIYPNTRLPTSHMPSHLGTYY
# Method in brief: as §1
# ELF1 = ELF1 (Homo sapiens, UniProt P32519 1-619); conditions: protein: recombinant; tags: N-terminal GST; dsDNA, one strand shown
# Sequence of ELF1 (P32519 whole entry): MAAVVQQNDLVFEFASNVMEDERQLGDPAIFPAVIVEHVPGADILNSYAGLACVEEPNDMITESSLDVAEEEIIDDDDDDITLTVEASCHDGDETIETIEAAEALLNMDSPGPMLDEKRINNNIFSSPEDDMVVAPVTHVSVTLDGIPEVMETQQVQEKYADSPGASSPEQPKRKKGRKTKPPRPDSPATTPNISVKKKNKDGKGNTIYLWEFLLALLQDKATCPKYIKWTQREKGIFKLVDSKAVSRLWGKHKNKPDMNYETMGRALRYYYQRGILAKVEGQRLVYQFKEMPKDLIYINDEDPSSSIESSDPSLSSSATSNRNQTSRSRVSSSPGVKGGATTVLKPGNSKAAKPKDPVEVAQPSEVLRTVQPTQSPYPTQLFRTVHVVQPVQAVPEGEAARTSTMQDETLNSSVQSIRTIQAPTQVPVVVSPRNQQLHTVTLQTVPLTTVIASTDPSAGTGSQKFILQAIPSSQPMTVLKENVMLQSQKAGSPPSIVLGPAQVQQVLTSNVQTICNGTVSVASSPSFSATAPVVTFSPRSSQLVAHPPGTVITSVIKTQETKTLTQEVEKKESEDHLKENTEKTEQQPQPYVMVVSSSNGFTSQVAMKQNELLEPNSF
# Method in brief: as §1
# EHF = biological target: T5, EHF (Homo sapiens, UniProt Q9NZC4 1-300); conditions: protein: recombinant; tags: N-terminal GST; dsDNA, one strand shown
# T5 sequence: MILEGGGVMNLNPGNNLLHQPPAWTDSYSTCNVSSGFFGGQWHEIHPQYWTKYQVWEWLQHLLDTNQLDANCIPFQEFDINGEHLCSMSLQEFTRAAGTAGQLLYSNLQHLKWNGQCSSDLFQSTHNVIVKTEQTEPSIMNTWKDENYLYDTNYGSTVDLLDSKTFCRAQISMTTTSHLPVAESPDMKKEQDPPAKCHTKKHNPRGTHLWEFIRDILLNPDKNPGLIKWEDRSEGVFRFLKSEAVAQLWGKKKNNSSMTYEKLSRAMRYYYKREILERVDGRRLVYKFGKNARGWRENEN
# Method in brief: as §1
# SPI1 = SPI1 (Homo sapiens, UniProt P17947 1-270); conditions: protein: recombinant; tags: N-terminal GST; dsDNA, one strand shown
# Method in brief: as §1
# SPIB = SPIB (Homo sapiens, UniProt Q01892 1-262); conditions: protein: recombinant; tags: N-terminal GST; dsDNA, one strand shown
# Sequence of SPIB (Q01892 whole entry): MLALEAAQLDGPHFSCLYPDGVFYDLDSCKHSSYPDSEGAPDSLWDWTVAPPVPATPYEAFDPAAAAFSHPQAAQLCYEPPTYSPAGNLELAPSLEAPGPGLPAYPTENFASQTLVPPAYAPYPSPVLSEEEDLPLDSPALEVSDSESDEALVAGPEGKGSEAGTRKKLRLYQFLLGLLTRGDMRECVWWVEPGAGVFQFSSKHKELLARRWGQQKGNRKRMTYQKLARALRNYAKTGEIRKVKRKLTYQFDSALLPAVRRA
# Method in brief: as §1
# ELK3 = biological target: T6, ELK3 (Homo sapiens, UniProt P41970 1-407); conditions: protein: recombinant; tags: N-terminal GST; dsDNA, one strand shown
# T6 sequence: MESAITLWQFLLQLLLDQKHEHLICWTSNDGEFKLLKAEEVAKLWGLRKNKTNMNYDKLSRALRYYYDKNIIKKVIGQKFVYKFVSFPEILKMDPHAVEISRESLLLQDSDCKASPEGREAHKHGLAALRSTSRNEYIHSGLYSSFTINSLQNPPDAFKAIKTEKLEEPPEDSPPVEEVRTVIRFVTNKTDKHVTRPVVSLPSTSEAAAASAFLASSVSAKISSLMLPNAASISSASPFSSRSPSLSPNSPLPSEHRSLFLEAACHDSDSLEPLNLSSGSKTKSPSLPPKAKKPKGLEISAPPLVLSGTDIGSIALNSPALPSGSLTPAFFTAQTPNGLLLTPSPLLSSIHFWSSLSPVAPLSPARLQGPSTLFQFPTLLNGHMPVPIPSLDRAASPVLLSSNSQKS
# Method in brief: as §1
# FEV = biological target: T7, FEV (Homo sapiens, UniProt Q99581 1-238); conditions: protein: recombinant; tags: N-terminal GST; dsDNA, one strand shown
# T7 sequence: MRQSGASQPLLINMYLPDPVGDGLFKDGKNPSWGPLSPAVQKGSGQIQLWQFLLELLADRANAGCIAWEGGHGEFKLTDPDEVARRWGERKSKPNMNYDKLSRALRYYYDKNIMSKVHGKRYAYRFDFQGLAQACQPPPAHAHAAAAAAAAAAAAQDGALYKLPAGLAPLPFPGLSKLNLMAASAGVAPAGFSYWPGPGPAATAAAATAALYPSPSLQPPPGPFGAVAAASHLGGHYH
# Method in brief: as §1
# ETV5 = ETV5 (Homo sapiens, UniProt P41161 1-510); conditions: protein: recombinant; tags: N-terminal GST; dsDNA, one strand shown
# Sequence of ETV5 (P41161 whole entry): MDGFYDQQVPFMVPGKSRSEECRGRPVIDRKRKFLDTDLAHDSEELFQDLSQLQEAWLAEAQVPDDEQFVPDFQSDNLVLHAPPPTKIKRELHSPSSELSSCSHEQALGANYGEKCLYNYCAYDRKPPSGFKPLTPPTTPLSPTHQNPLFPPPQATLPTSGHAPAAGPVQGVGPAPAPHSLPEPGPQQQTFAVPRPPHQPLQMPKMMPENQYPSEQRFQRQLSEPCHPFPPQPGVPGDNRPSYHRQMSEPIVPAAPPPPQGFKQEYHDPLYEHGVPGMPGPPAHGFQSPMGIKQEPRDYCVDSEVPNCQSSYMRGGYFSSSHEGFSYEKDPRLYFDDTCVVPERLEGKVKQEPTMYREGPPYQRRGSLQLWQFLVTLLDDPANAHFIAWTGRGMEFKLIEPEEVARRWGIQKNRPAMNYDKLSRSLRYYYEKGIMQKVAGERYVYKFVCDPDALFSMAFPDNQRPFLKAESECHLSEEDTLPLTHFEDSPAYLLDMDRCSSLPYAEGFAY
# Method in brief: as §1
# HSF1 = HSF1 (Homo sapiens, UniProt Q00613 1-529); conditions: protein: recombinant; tags: N-terminal GST; chain copies: 3; dsDNA, one strand shown
# Sequence of HSF1 (Q00613 whole entry): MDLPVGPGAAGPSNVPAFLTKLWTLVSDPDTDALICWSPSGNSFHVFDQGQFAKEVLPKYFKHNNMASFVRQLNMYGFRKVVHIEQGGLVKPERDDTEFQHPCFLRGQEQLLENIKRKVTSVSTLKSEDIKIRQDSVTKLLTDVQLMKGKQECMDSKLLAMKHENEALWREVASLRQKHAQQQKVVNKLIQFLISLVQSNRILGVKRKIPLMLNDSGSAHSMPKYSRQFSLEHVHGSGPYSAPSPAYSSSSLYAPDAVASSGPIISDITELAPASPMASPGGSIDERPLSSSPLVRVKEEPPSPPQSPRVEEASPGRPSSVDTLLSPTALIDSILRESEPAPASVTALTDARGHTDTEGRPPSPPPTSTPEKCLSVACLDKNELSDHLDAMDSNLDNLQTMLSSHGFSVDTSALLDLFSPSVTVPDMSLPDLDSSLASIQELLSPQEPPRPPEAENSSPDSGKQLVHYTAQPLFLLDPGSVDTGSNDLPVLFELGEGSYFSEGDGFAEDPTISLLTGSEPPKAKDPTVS
# Method in brief: as §1
# SPIC = biological target: T8, SPIC (Homo sapiens, UniProt Q8N5J4 1-248); conditions: protein: recombinant; tags: N-terminal GST; dsDNA, one strand shown
# T8 sequence: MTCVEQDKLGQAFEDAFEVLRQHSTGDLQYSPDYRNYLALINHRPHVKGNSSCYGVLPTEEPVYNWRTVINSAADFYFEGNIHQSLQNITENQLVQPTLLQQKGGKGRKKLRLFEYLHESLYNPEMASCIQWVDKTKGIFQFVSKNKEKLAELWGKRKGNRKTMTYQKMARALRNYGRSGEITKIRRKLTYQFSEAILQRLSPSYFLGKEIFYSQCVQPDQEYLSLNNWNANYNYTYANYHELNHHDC
# Method in brief: as §1
# ELF4 = ELF4 (Homo sapiens, UniProt Q99607 1-663); conditions: protein: recombinant; tags: N-terminal GST; dsDNA, one strand shown
# Sequence of ELF4 (Q99607 whole entry): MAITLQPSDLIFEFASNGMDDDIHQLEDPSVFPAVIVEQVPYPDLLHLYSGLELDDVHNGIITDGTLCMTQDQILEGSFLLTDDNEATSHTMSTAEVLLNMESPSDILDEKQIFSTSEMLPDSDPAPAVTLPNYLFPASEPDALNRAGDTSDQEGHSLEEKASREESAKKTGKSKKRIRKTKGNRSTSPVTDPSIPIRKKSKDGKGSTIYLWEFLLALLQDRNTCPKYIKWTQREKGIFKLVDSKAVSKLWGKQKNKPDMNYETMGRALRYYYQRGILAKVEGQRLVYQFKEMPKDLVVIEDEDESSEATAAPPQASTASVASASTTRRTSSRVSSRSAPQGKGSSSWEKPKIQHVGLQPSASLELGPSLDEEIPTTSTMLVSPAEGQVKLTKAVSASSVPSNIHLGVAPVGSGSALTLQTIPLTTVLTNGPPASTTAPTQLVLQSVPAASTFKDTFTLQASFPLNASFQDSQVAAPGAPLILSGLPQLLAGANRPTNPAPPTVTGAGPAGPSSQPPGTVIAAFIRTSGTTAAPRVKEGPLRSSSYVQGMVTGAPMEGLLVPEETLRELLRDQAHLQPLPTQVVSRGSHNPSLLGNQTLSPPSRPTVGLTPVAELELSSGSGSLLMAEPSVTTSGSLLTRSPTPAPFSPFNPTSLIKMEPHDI
# Method in brief: as §1
# ELK4 = biological target: T9, ELK4 (Homo sapiens, UniProt P28324-2 1-405); conditions: protein: recombinant; tags: N-terminal GST; dsDNA, one strand shown
# T9 sequence: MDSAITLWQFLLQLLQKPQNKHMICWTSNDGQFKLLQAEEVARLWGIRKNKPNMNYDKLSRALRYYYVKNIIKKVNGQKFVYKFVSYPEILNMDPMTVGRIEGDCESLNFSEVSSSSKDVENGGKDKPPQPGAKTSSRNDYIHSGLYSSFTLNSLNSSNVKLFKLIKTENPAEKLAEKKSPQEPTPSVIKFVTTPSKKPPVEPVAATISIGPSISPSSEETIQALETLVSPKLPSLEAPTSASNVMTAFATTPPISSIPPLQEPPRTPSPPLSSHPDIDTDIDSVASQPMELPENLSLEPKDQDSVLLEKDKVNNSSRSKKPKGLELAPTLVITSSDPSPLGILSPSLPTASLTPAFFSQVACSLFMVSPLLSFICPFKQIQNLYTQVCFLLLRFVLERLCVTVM
# Method in brief: as §1
# ETV2 = biological target: T10, ETV2 (Homo sapiens, UniProt O00321 1-342); conditions: protein: recombinant; tags: N-terminal GST; dsDNA, one strand shown
# T10 sequence: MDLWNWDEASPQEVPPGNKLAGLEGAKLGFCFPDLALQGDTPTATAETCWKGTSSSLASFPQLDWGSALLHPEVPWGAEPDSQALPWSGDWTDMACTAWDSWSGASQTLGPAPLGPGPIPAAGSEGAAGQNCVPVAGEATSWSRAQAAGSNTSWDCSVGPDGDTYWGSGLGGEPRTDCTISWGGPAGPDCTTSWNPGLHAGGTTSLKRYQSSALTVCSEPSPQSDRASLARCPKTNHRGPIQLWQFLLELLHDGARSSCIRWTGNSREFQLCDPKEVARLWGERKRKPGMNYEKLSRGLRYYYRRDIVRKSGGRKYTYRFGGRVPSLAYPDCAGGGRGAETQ
# Method in brief: as §1
# ELF3 = biological target: T11, ELF3 (Homo sapiens, UniProt P78545 1-371); conditions: protein: recombinant; tags: N-terminal GST; dsDNA, one strand shown
# T11 sequence: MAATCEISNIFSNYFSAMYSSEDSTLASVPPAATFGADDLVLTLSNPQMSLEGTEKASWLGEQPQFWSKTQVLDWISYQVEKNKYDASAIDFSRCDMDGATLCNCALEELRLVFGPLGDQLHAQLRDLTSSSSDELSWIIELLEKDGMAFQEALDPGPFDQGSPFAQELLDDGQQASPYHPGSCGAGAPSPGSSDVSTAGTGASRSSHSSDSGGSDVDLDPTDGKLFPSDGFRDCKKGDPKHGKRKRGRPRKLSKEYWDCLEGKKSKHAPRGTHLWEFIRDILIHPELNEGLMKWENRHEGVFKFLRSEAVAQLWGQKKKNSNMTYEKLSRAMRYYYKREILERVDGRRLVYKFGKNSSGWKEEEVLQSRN
# Method in brief: as §1
# CRX = CRX (Homo sapiens, UniProt O43186 1-299); conditions: protein: recombinant; tags: N-terminal GST; dsDNA, one strand shown
# Sequence of CRX (O43186 whole entry): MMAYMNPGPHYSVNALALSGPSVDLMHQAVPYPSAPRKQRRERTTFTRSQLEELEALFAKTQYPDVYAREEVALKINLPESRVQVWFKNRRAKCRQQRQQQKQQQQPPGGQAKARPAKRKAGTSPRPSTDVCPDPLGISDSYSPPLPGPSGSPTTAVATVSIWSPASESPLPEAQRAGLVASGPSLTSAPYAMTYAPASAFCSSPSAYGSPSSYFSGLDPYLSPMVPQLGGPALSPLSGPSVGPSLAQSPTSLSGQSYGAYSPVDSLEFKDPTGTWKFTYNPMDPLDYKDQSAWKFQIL
# Method in brief: as §1
# ETV1 = ETV1 (Homo sapiens, UniProt P50549 1-477); conditions: protein: recombinant; tags: N-terminal GST; dsDNA, one strand shown
# Sequence of ETV1 (P50549 whole entry): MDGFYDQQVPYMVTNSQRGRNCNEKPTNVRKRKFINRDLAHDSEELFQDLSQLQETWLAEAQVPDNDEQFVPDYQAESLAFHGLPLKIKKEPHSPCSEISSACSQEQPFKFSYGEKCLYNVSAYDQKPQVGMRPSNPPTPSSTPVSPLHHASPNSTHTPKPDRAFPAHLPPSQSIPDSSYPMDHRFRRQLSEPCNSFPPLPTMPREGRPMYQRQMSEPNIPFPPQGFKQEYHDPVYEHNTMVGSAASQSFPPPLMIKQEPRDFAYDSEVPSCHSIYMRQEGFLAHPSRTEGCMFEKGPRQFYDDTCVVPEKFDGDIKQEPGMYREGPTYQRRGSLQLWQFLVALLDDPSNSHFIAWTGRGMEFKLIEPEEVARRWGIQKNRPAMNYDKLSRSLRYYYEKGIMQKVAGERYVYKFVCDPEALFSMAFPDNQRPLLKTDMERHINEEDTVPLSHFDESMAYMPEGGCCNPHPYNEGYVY
# Method in brief: as §1
sequence,measurement,setting,value
TACAGA,binding signal,FLI1,"1.08 fold enrichment (6-mer frequency, TF over GST control)"
same,binding signal,ELK1,"1.14 fold enrichment (6-mer frequency, TF over GST control)"
same,binding signal,GABPA,"1.25 fold enrichment (6-mer frequency, TF over GST control)"
same,binding signal,ERG,"1.11 fold enrichment (6-mer frequency, TF over GST control)"
same,binding signal,ELF1,"1.14 fold enrichment (6-mer frequency, TF over GST control)"
same,binding signal,EHF,"1.11 fold enrichment (6-mer frequency, TF over GST control)"
same,binding signal,SPI1,"1.13 fold enrichment (6-mer frequency, TF over GST control)"
same,binding signal,SPIB,"1.16 fold enrichment (6-mer frequency, TF over GST control)"
same,binding signal,ELK3,"1.06 fold enrichment (6-mer frequency, TF over GST control)"
same,binding signal,FEV,"1.13 fold enrichment (6-mer frequency, TF over GST control)"
same,binding signal,ETV5,"1.12 fold enrichment (6-mer frequency, TF over GST control)"
same,binding signal,HSF1,"1.28 fold enrichment (6-mer frequency, TF over GST control)"
same,binding signal,SPIC,"1.25 fold enrichment (6-mer frequency, TF over GST control)"
same,binding signal,ELF4,"1.13 fold enrichment (6-mer frequency, TF over GST control)"
same,binding signal,ELK4,"1.1 fold enrichment (6-mer frequency, TF over GST control)"
same,binding signal,ETV2,"1.25 fold enrichment (6-mer frequency, TF over GST control)"
same,binding signal,ELF3,"1.11 fold enrichment (6-mer frequency, TF over GST control)"
same,binding signal,CRX,"1.25 fold enrichment (6-mer frequency, TF over GST control)"
same,binding signal,ETV1,"1.16 fold enrichment (6-mer frequency, TF over GST control)"
